Source: PubChem (SRMLSC)
NADH enzymes – inhibitors of PK/LDH coupling enzymes, profiling panel, artefact control, biochemical, MLSMR library; coupled PK/LDH NADH assays, four targets; IC50, µM (series often up to 10 µM); hit rate 0.02% among 65,000; AID 774, 2007;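 active = single-dose screening hits from any of four coupled enzyme assays that gave an IC50 when retested across doses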;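 note: the DPM-DC format reads NADH fluorescence rather than 340 nm absorbance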
DPM-DC inhibit – S. pneumoniae DPM-DC inhibitors, primary screen, biochemical, PK/LDH-coupled NADH fluorescence | diphosphomevalonate decarboxylase (Streptococcus pneumoniae D39) | hit rate 0.49% among 65,000 | calls only at 10 µM | purified DPM-DC;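 active = the 320 compounds with the highest percent inhibition in the single-dose primary screen, excluding strongly autofluorescent ones, cut at about 32% in these data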;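 note: kinetic rate of NADH fluorescence loss reporting ADP formed by the decarboxylase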
Fluor 339 460 – intrinsic fluorescence of library compounds, ex339/em460 – biochemical, MLSMR library, data from DPM-DC assay, artefact control, profiling panel | AID 709, 2007 | fluorescence fold increase at 10 µM | compound autofluorescence, ex339/em460 nm, NADH buffer; active compounds read high; 1 = no-compound wells, NADH background | hit rate 5.5% among 65,000;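 active = at 10 µM, mean starting fluorescence two-fold or more over control wells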;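 note: signal is the first read of a kinetic run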
Spn PMK inh – S. pneumoniae PMK inhibitors, primary screen, biochemical, mevalonate pathway, pilot trial included; phosphomevalonate kinase (Streptococcus pneumoniae D39); purified PMK, PK/LDH-coupled NADH absorbance 340 nm; inhibition, % at 10 µM; hit rate 0.49% among 65,000;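 active = top-ranked compounds by inhibition in the single 10 µM screen, taking a fixed number of the strongest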
Spn MK inh – S. pneumoniae MK inhibitors, primary screen, biochemical, PK/LDH-coupled NADH absorbance; hit rate 0.48% among 65,000; mevalonate kinase [Streptococcus pneumoniae D39]; AID 555, 2006; purified MK, PK/LDH-coupled NADH absorbance 340 nm; inhibition, % at 10 µM;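 active = ranked among the strongest by inhibition in the single 10 µM screen, a fixed top-ranked set picked for dose follow-up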
Abs 340nm – compound light absorbance at 340 nm, profiling panel, artefact control, biochemical, MLSMR library, data from PS, PMK, MK assays; compound absorbance at 340 nm, fold over control; fold change at 10 µM; 65,000 tested, under 10 active;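 active = at 10 µM dose, initial 340 nm absorbance at least 2 fold that of control wells; inactive = change under 2 fold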;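 note: initial absorbance extrapolated from kinetic A340 decline of NADH oxidation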
Each line names hits and unclear results; the compound was inactive in the other large screens. In the library only some 6.8% were active in any assay of this set; here they are far more common.

COc1cc(C(=O)O)cc(Br)c1OC1CCCC1	none
CCc1nnc(NC(=O)CCC(=O)N2CCN(CCOc3ccc(C)cc3)CC2)s1	none
Nc1cc(N)nc(SCC(=O)NCC2CCCO2)n1 (centres undefined)	none
CCOc1ccc(Nc2oc(-c3cccs3)nc2C#N)cc1	Fluor 339 460 3.04 (not shown: DPM-DC inhibit)
COC(=O)c1ccccc1NC(=O)c1cc2ncc(Br)cn2n1	Fluor 339 460 2.08
Cc1nc2oc(C(=O)c3ccccc3)c(N)c2c2c1COC(C)(C)C2	none
CC(C)(C)N1C(=O)c2ccc(C(=O)NCc3ccco3)cc2C1=O	none
CC1Cc2nc(SCC(=O)Nc3ccc4c(c3)OCO4)n(CCc3ccccc3)c(=O)c2S1 (centres undefined)	DPM-DC inhibit active
COc1ccc2c(c1)c1ncnc(N3CCN(Cc4ccc5c(c4)OCO5)CC3)c1n2C	Fluor 339 460 3.23
O=C(CN(Cc1ccccc1F)S(=O)(=O)c1ccc(Cl)cc1)NCCCO	none
COc1ccc(-c2c(C)oc3c(CN4CCN(CCO)CC4)c(O)ccc3c2=O)cc1OC	Fluor 339 460 3.9 (not shown: DPM-DC inhibit)
O=C(CN(c1ccc(F)cc1)S(=O)(=O)c1ccc2c(c1)OCCO2)NCc1ccccn1	none
COc1cccc(-c2nc(C(N)=O)c3[nH]c(=O)n(-c4ccccc4)c3n2)c1OC	none
COc1ccc(-c2c3c(=O)n(C)c(=O)n(C)c3cn2-c2cc(OC)ccc2OC)cc1	Fluor 339 460 3.7 (not shown: DPM-DC inhibit)
Cc1ccc(CNc2oc(-c3cccs3)nc2C#N)cc1	Fluor 339 460 3.65 (not shown: DPM-DC inhibit)
O=C(O)c1cccn2c(=O)c3ccccc3nc12	NADH enzymes 54µM, DPM-DC inhibit active
CCc1c(C)sc(NC(=O)c2cccs2)c1C(=O)OC(C)C	Fluor 339 460 2.08 (not shown: DPM-DC inhibit)
CCN1C(=O)c2cccc3c(S(=O)(=O)Nc4ccccc4OC)ccc1c23	none
CCOC(=O)c1[nH]c2ccccc2c1NC(=O)CN1CCCCC1	none
COc1ccc2c(c1)CCc1cc(C(=O)N3CCN(c4ccc(N5CCOCC5)nn4)CC3)sc1-2	Fluor 339 460 2.46 (not shown: DPM-DC inhibit)
Cc1ccc2c(c1)-c1cc(C)nn1C(c1ccc3c(c1)OCO3)N2 (centres undefined)	none
Cc1noc(C)c1CSc1nc2ccccc2s1	DPM-DC inhibit active
CS(=O)(=O)N(CC(=O)N1CCN(c2ccccc2)CC1)C1CCCCC1	Spn PMK inh 36.0
Cc1c(OCc2nn[nH]n2)ccc2c3c(c(=O)oc12)CCCC3	Fluor 339 460 3.8 (not shown: DPM-DC inhibit)
CCSc1nnc(NC(=O)CSc2nnc(-c3c[nH]c4ccccc34)n2C)s1	none
O=C(O)CCNc1ccc2c(c1)OCCO2	none
COc1cccc(C(=O)N(Cc2ccc(N(C)C)cc2)C2CCS(=O)(=O)C2)c1 (centres undefined)	none
COc1ccc2[nH]c(=O)c(CN(C(=O)c3ccccn3)C3CCCCC3)cc2c1	Fluor 339 460 2.9
CCOC(=O)c1[nH]c2cc3c(cc2c1NC(=O)CN1CCCCC1C)OCO3 (centres undefined)	Fluor 339 460 2.3 (not shown: DPM-DC inhibit)
CCNC(=O)C1CC(=O)N(c2ccc(Br)cc2)C1 (centres undefined)	none
O=C(O)c1ccc(NC(=O)C2(c3ccccc3)CCOCC2)cc1	none
CCCCc1cc(=O)oc2c(CN(C)C)c(O)c(Cl)cc12	Fluor 339 460 2.33 (not shown: DPM-DC inhibit)
Cc1cc(C)n2c(SCC(=O)N(C)C3CCS(=O)(=O)C3)nnc2n1 (centres undefined)	Spn PMK inh 25.0
CC(=O)Oc1ccc2c(C)cc(=O)[nH]c2c1	none
COC(=O)C1=CN(C)C=C(C(=O)OC)C1c1ccc(O)c(OC)c1	none
CN(C)c1ccc(C(=S)NCc2ccco2)cc1	none
Cc1c(C)c2cc(Cl)c(O)c(CN(C)C)c2oc1=O	Fluor 339 460 2.31 (not shown: DPM-DC inhibit)
CC(=O)Nc1cc(NC(C)=O)cc(C(=O)NC(C)(C)C)c1	none (no result: Spn MK inh)
N#Cc1c(NCCCO)nc(NCc2ccccc2)c2c1CCN(Cc1ccccc1)C2	DPM-DC inhibit active, Fluor 339 460 2.42
COc1ccc(N2CCN(CCNC(=O)CCS(=O)(=O)c3cccc4nsnc34)CC2)cc1	none
COCCn1nnnc1CN(Cc1cc2cc(OC)c(OC)cc2[nH]c1=O)C1CCCC1	Fluor 339 460 2.7
Cc1ccc(-c2cc(C(=O)N3CCOCC3)c3ccccc3n2)cc1	Fluor 339 460 2.09 (not shown: DPM-DC inhibit)
Cn1c(=O)[nH]c(=O)c2c1nc(NC1CCCCC1)n2Cc1ccccc1	DPM-DC inhibit active, Fluor 339 460 2.53
Cc1cc(C(F)F)n2nc(C(=O)Nc3cccc(C(F)(F)F)c3)nc2n1	none
CCOC(=O)c1c(NC(=O)c2cccs2)sc(C(=O)N2CCOCC2)c1C	none
CC1=C(C(=O)OCC2CCCO2)C(c2ccncc2)C2=C(CCCC2=O)N1 (centres undefined)	DPM-DC inhibit active
CNC(=O)CN(c1ccc(C(C)C)cc1)S(C)(=O)=O	none
Cc1ccc(S(=O)(=O)NC2=NCCC2)cc1	none
CCCc1c(C)c2ccc(OCC(C)=O)cc2oc1=O	Fluor 339 460 5.1 (not shown: DPM-DC inhibit)
COc1ccc(-c2nc(C#N)c(NCCc3ccccc3)o2)cc1	Fluor 339 460 3.63 (not shown: DPM-DC inhibit)
CC(=O)NCCn1c(SCc2ccccc2F)nc2ccccc2c1=O	none
CCOc1ccccc1-c1nc2c([nH]1)c(=O)n(C)c(=O)n2C	Fluor 339 460 2.93
Cc1ccc(-c2nc3ncccn3c2NC(=O)C2CC2)cc1	Fluor 339 460 5 (not shown: DPM-DC inhibit)
O=C(O)c1cc(-c2ccco2)[nH]n1	none
CC(C)(C)Sc1nc(O)cc(=O)[nH]1	none
COc1cc(CN2CCC(C(=O)N3CCN(c4ccccc4F)CC3)CC2)ccc1O	none
O=C(CSc1n[nH]c(=O)n1C1CC1)Nc1cc(Cl)ccc1Oc1ccccc1	none
CC(C)N(C(=O)Nc1ccc2nccnc2c1)C(C)C	Fluor 339 460 2.2 (not shown: DPM-DC inhibit)
O=C(CN(c1ccc(F)cc1)S(=O)(=O)c1ccc2c(c1)OCCO2)N1CCOCC1	none
COC(=O)c1cc2c(=O)n3ccccc3nc2n(C(C)C)c1=N	Fluor 339 460 3.86 (not shown: DPM-DC inhibit)
CCOc1cc(S(=O)(=O)NCC2OCCc3ccccc32)c(OCC)cc1-n1cnnn1 (centres undefined)	Fluor 339 460 3.9 (not shown: DPM-DC inhibit)
COc1ccc(-c2cc3ccc(OCc4nn[nH]n4)cc3oc2=O)cc1OC	none
CCOC(=O)c1nn(-c2cc(C(=O)OC)cc(C(=O)OC)c2)cc1O	none
O=C1c2ccccc2NC(c2ccccc2)N1Cc1ccco1 (centres undefined)	Fluor 339 460 2.19 (not shown: DPM-DC inhibit)
Cc1ccc(-n2c(SCC(=O)NCc3ccco3)nnc2-c2cccnc2)c(C)c1	DPM-DC inhibit active
CCn1c2ccccc2c2cc(N)ccc21	Fluor 339 460 2.9 (not shown: DPM-DC inhibit)
Cc1cccc(-n2c(=O)[nH]c3c(C(N)=O)nc(-c4ccccc4Cl)nc32)c1	Fluor 339 460 2.1 (not shown: DPM-DC inhibit)
COCCn1nnnc1C(C(C)C)N(Cc1cccnc1)Cc1cc2cc(OC)ccc2[nH]c1=O (centres undefined)	Fluor 339 460 2.4
